The whole screen tested about 5,500 compounds, of which about 2,000 (36%) were called active. Another 18% or so got no clear call; they are omitted. Rule as the data show it: active = normalized growth mostly below about 0.91 (no sharp cut-off); inconclusive = no clear call, values can overlap the other calls; inactive = mostly above about 0.92. Some of the results follow.
Assay: chemical genetic growth profiling, strain panel (AID 1159580);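 also: tested at 20 µM; growth read once vehicle control cultures reached saturation at 30 °C; 1 = growth at the plate median or of vehicle wells; lower values mean less growth of the strain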
Conditions: S. cerevisiae deletion strains, growth OD

Measured: normalized growth

O=[N+]([O-])c1cc(C(F)(F)F)ccc1Oc1cc(C(F)(F)F)cc(C(F)(F)F)c1
inactive: locus YAL013W, strain DEP1, stronger effect = lower value 1.03 | locus YBR229C, strain ROT2, stronger effect = lower value 1 | locus YDL101C, strain DUN1, stronger effect = lower value 1.04 | locus YDL134C, strain PPH21, stronger effect = lower value 0.982 | locus YDR150W, strain NUM1, stronger effect = lower value 1.02 | locus YEL061C, strain CIN8, stronger effect = lower value 1.03 | locus YGR078C, strain PAC10, stronger effect = lower value 1.01 | locus YHR030C, strain SLT2, stronger effect = lower value 1.03 | locus YHR087W, strain rtc3, stronger effect = lower value 1.02 | locus YJR043C, strain POL32, stronger effect = lower value 0.996 | locus YJR075W, strain HOC1, stronger effect = lower value 1.01 | locus YLR039C, strain RIC1, stronger effect = lower value 1.02 | locus YLR058C, strain SHM2 (second series), stronger effect = lower value 0.982 | locus YLR085C, strain ARP6, stronger effect = lower value 1.01 | locus YLR262C, strain YPT6, stronger effect = lower value 0.992 | locus YML094W, strain GIM5, stronger effect = lower value 1.12 | locus YMR219W, strain ESC1, stronger effect = lower value 0.99 | locus YMR263W, strain SAP30, stronger effect = lower value 0.993 | locus YMR307W, strain GAS1, stronger effect = lower value 1.12 | locus YNL128W, strain TEP1, stronger effect = lower value 0.97 | locus YNL153C, strain GIM3, stronger effect = lower value 1.03 | locus YNL298W, strain CLA4 (second series), stronger effect = lower value 1.01 | locus YNL322C, strain KRE1, stronger effect = lower value 1 | locus YNR030W, strain Alg12, stronger effect = lower value 1.05 | locus YPL055C, strain LGE1, stronger effect = lower value 1.09 | locus YPL241C, strain CIN2, stronger effect = lower value 1.07 | locus YPR135W, strain CTF4, stronger effect = lower value 1.12
